# In the library only some 3.5% were active in any assay of this set; here they are far more common.
# FBW7 act: activators of human E3 ligase FBW7 | normalized activity (activation), % at 26.1 µM | 650,000 compounds, 0.13% hits | Q969H0 | AlphaScreen FBW7–phospho-cyclin E peptide binding, activator screen; in the data active = normalized activity above about 1.9%;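 note: purified mutant Fbw7 with reduced substrate affinity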
# Target sequence (Q969H0 whole entry, looked up): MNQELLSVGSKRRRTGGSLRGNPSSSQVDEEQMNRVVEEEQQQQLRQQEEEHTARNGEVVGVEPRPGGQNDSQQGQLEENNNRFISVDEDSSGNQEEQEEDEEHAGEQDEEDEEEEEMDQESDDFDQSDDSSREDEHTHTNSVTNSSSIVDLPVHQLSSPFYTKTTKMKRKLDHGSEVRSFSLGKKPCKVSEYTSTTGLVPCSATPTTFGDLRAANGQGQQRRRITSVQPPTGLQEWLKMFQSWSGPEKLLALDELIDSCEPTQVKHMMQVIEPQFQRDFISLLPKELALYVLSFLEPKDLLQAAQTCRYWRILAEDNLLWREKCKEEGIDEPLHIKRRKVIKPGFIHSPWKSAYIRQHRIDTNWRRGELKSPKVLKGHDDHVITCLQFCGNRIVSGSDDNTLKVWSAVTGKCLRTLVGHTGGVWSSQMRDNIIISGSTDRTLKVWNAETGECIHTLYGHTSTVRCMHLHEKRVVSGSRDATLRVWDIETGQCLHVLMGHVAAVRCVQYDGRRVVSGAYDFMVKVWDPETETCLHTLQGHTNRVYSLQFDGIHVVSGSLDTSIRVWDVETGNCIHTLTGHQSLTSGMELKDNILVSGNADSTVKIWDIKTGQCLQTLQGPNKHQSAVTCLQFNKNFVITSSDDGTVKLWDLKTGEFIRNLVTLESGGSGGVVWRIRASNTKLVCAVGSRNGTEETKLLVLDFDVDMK
# TEAD-YAP block: TEAD-YAP interaction inhibition. inhibition, % at 9.12 µM. 640,000 compounds, 1.4% hits. AID 1259422. HEK-TIYL cells, TEAD-Gal4/YAP UAS-luciferase luminescence; in the data active = inhibition above about 32%
# GPR151 ag: activators of human GPR151; Q8TDV0; PathHunter beta-arrestin GPR151 cells, luminescence; activation, % at 11.2 µM; 650,000 compounds, 1% hits; AID 1508602; in the data active = activation above about 4.9%
# MITF inh: blocks human microphthalmia-associated transcription factor; AlphaScreen MITF homodimerization, bead proximity signal; inhibition, % at 2.6 µM; 650,000 compounds, 0.91% hits; AID 1259374; in the data active = inhibition above about 50%
# GPR151 confirm: confirmation of human GPR151 activators. shares compounds with GPR151 ag. AID 1508609. 6,700 tested, under 10 active. activation, % at 11.2 µM. GPR151 PathHunter beta-arrestin cells, luminescence, 90 min; % of EA-reagent control over plate median;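 active = mean percent activation across replicates above the confirmation screen cutoff of 4.91%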
# GPR119 counter: activates human GPR119 in a GPR151 counter-screen. shares compounds with GPR151 ag. GPR119 PathHunter beta-arrestin cells, luminescence, 90 min; 0 = compound-well median, 100 = enzyme-acceptor control. activation, % at 11.2 µM. 6,700 compounds, 0.3% hits. AID 1508611;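 active = mean percent activation in the counterscreen above 29.09%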;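 note: counterscreen on off-target GPR119 to flag nonselective hits from the GPR151 activator screen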
# A number is an active result; – = inactive; · = not tested or not shown; ! = not confirmed by another sample.
SMILES,FBW7 act,TEAD-YAP block,GPR151 ag,MITF inh,GPR151 confirm,GPR119 counter
OCC1CCN(C2CCCN(Cc3ccc4nonc4c3)C2)CC1 (stereo not given),–,–,5.9,–,–,–
CCCCN(C)S(=O)(=O)c1cc2c(cc1C)N(C(C)=O)CCO2,–,–,6.2,–,–,–
CN1C(=O)c2cccc(NC(=O)c3ccc4ccccc4c3)c2C1=O,–,–,7.6,–,–,–
Cc1noc(C)c1-c1nc(Nc2ccc(N3CCOCC3)cc2)c2ncn(C3CCCCC3)c2n1,–,–,–,–,·,·
CC(=O)c1[nH]c(C)c(C(=O)Nc2ccc(F)cc2F)c1C,–,–,–,–,·,·
O=C(C(=O)N1CCN(c2cccc(Cl)c2)CC1)N1CCCCC1,–,–,5.3,–,–,–
CC(NCc1cc(Br)ccc1OCC(N)=O)C12CC3CC(CC(C3)C1)C2 (stereo not given),–,–,7.6,–,–,–
Cc1nccn1CCN(C)c1nc2nonc2nc1NCc1ccccc1,–,–,12,–,–,–
O=C(NCCn1ncc2c(N3CCCCCC3)ncnc21)C1CCCC1,–,–,–,–,·,·
CCn1c(/C=C2/C(=O)Nc3ccccc32)nc2ccccc2c1=O,–,–,–,–,·,·
CCN1C(=O)/C(=C2\C=Cc3ccccc3N2CC)SC1=S,–,–,–,–,·,·
Cc1ccc(OC(=O)C2CC(=O)N(c3ccccc3C)C2)cc1C (stereo not given),–,–,–,–,·,·
CCCNc1nc(-c2c(C)noc2C)nc2c1ncn2C1CCCCC1,–,–,5.5,–,–,–
O=C(Nc1ccc([N+](=O)[O-])cc1)c1ccc(N2C(=O)c3ccc([N+](=O)[O-])cc3C2=O)cc1,–,–,–,–,·,·
Clc1ccc(-c2nc(N3CCOCC3)c3ccccc3n2)cc1,–,–,–,–,·,·
Cc1cc(N2CCN(C(=O)c3ccc(Br)cc3)CC2)c(F)cc1[N+](=O)[O-],–,–,6.9,–,–,–
CCc1nccn1S(=O)(=O)c1ccc(OC)c2ccccc12,–,–,6.8,–,–,–
COc1cccc(N2CC(C(=O)Oc3ccc4ccccc4c3)CC2=O)c1 (stereo not given),–,–,7.3,–,–,–
COc1ccc(OC(C)C(=O)Nc2ccc(C)cc2Br)cc1 (stereo not given),–,–,–,–,·,·
O=C(Nc1cccc(C(=O)N2CCN(c3ccc(F)cc3)CC2)c1)c1ccccc1,–,–,5.6,–,–,–
O=C(O)c1cc(S(=O)(=O)Nc2ccc(O)cc2)ccc1O,–,–,–,–,·,·
CN(C)CCNC(=O)C(=O)Nc1ccccc1,–,–,8.4,–,–,–
CS(=O)(=O)N(Cc1ccccc1Cl)c1ccc(C(=O)NCc2ccco2)cc1,–,–,–,–,·,·
Cc1ccc(CNC(=O)c2cnc3c(c(C)nn3-c3ccc(F)cc3)c2Cl)cc1,–,–,–,–,·,·
Cc1nn(C)c(C)c1-c1cc(NCc2ccccc2)nc(N)n1,–,–,–,–,·,·
SMILES,FBW7 act,TEAD-YAP block,GPR151 ag,MITF inh,GPR151 confirm,GPR119 counter
C=CCn1c(=S)n(CC=C)c2ccccc21,–,–,–,–,·,·
CCN1CCN(CCOc2cccc3ccccc23)CC1,–,–,–,–,·,·
Cc1cc2c(cc1S(=O)(=O)Nc1ncccc1C)OCCN2C,–,–,6.3,–,–,–
COC(=O)C1=C(C(=O)OC)[C@@H]2N(C)c3ccccc3[C@@]23CCC(=O)N(CCCOC(C)C)C3=N1,–,·,7.2,–,–,–
CC(C)NC(=O)C(=O)NNC(=O)c1ccc(C(C)(C)C)cc1,–,–,5.7,–,–,–
NC(=O)c1c(NC(=O)/C=C/c2ccccc2)sc2c1CCC2,–,–,–,–,·,·
Cc1cc(C)cc(NS(=O)(=O)c2ccc(-c3cc(C)no3)cc2)c1,–,57.9,8.2,–,–,–
Cc1cc(NCc2nc3ccccc3[nH]2)nc(-c2ccc(C(=O)NC3CC3)cc2)n1,–,–,5.1,–,–,–
CCCCOc1ccc(C(=O)Nc2sc(C)c(C)c2C#N)cc1,–,–,8.3,–,–,–
CCCNCCC1CCC(=O)N1CCc1cccc(OC)c1 (stereo not given),–,–,6.7,–,–,–
CCN(CC(=O)NC)S(=O)(=O)c1ccc(Cl)cc1,–,–,7.6,–,–,–
COC(=O)c1cc(-c2ccc3c(c2)OCO3)no1,–,–,–,–,·,·
COC(=O)c1ccc2c(c1)C(=O)N(c1cc(Cl)ccc1Cl)C2=O,–,–,–,–,·,·
COc1cc2nc(NC(=O)c3ccc(C)cc3C)sc2cc1OC,–,–,–,–,·,·
CCC(CO)NCc1ccc(OCC(=O)NC(C)c2ccccc2)c(OC)c1 (stereo not given),–,–,6.0,–,–,–
O=C(c1ccc(S(=O)(=O)c2cccc(Cl)c2)c([N+](=O)[O-])c1)N1CCN(c2ccc(F)cc2)CC1,–,–,–,–,·,·
CN(Cc1nc(-c2cccnc2)no1)S(=O)(=O)c1ccc2ccccc2c1,–,–,5.1,–,–,–
COc1cc(C2CC(=O)Nc3cc(C)c(C)cc32)cc(OC)c1OC (stereo not given),–,49,13,–,–,–
Oc1ccc(CCNc2nc(NCc3ccc4c(c3)OCO4)nc3c2ncn3C2CCCCC2)cc1,–,–,17.2,–,–,–
COCCCN1C(=O)c2ccccc2CC1(C)C(=O)NC1CCCCCC1 (stereo not given),–,–,5.6,–,–,–
COc1ccccc1N1CCN(C(c2nnnn2Cc2cccs2)C(C)C)CC1 (stereo not given),–,–,–,–,·,·
CC(C)CC(=O)Nc1ccnn1C1CCN(CC2=CC[C@H]3C[C@@H]2C3(C)C)CC1,–,–,–,–,·,·
COc1ccc(N2CCN(CC(O)COc3ccccc3F)CC2)cc1 (stereo not given),–,–,–,–,·,·
COc1cc(/C=C2/C(=N)N3N=C(C4CCCCC4)SC3=NC2=O)ccc1OCCOc1cc(C)ccc1C,–,–,–,–,·,·
CCn1cc(CNc2nc(C)c(-c3ccn(Cc4ccccc4)n3)s2)c(C)n1,–,–,–,–,·,·
SMILES,FBW7 act,TEAD-YAP block,GPR151 ag,MITF inh,GPR151 confirm,GPR119 counter
CCOc1cccc(OCCn2ccnc2)c1,–,–,–,–,·,·
NC(=O)c1cccc(Nc2nccc(-c3cccc(Nc4ccccc4)c3)n2)c1,–,–,–,–,·,·
O=C(CCl)Nc1ncc(Cc2ccccc2)s1,–,–,–,–,·,·
CCOC(=O)N1CCN(c2c(NCc3ccc(Cl)cc3)c(=O)c2=O)CC1,–,53.2,4.9,–,–,–
COc1cccc(-c2nc(C=Nc3cccc(Cl)c3)c(O)o2)c1,–,–,–,–,·,·
Cc1c(NC(=O)CSc2ccc(C(C)(C)C)cc2)c(=O)n(-c2ccccc2)n1C,–,–,8.2,–,–,–
